# Rows were chosen to be rich in hits. Some 3.6% of all compounds tested hit in one or more screens of this group.
# CRFR2-BP antag: blocks CRF-induced signaling of the CRF-BP/CRF-R2 complex. AID 588475. inhibition, % at 11.8 µM. actives 0.59% (n = 350,000). HEK293 CRF-R2/CRF-BP, CRF-induced calcium fluorescence;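 active = inhibition of the ligand-induced calcium signal above about 50% at the single tested concentration, limit read from the data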
# CendR NRP1 mod: NRP-1/CendR interaction modulation; AID 602438; FAM-RPARPAR peptide binding to NRP-1, fluorescence polarization; actives 0.85% (n = 360,000); inhibition, % at 25 µM; O14786;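 active = inhibition or corrected inhibition above about 18%, plus a signal ratio from 0.5 to 1.5, limit read from the data, passing the limit was not always enough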
# Myeloid diff MLP: myeloid differentiation induction; ER-HoxA9 myeloid progenitors, lysozyme-GFP differentiation, flow cytometry; calls only at 10 µM; actives 1% (n = 360,000); AID 624256;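 active = normalized GFP-positive differentiation at or above the plate's own cutoff, the solvent-only control mean plus 3 SD; inconclusive = no clear call, values can overlap the other calls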;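 note: cells exposed to compound for four days before flow analysis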
# FAS-TE inh: inhibitors of human fatty acid synthase thioesterase domain | P49327 | recombinant FAS-TE, OMFH fluorogenic substrate, fluorescence endpoint | inhibition, % at 15 µM | actives 0.67% (n = 360,000) | AID 602261;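 active = compounds whose normalised, plate-corrected inhibition of enzyme fluorescence in the single-dose primary screen is 50% or more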
# NadD inh: blocks S. aureus nicotinate mononucleotide adenylyltransferase; purified NadD enzyme, colorimetric absorbance read-out; actives 0.78% (n = 360,000); inhibition, % at 20 µM; in the data active = inhibition above about 26%
# A number is an active result; n = inactive; u = inconclusive; x = not tested or not shown; + = active, no number.
SMILES,CRFR2-BP antag,CendR NRP1 mod,Myeloid diff MLP,FAS-TE inh,NadD inh
O=C(/C=C/c1cccc([N+](=O)[O-])c1)c1ccc([N+](=O)[O-])o1,n,n,+,n,n
O=C(NC(=S)Nc1ccccc1N1CCCC1)c1ccco1,n,28,n,n,n
Cc1cc(C)c(S(=O)(=O)N2CCN(C(=O)c3cc(=O)[nH]c4ccccc34)CC2)c(C)c1,n,n,n,n,n
CC1(C)CCN2CCC(C)(C)c3c(O)ccc1c32,n,n,+,n,n
COc1cccc(NC(=O)CN(C)C(=O)c2ccccn2)c1,n,n,n,n,n
Cc1csc(Sc2ccc(S(=O)(=O)N3CCCC3)cn2)n1,n,n,n,n,n
O=[N+]([O-])c1ccccc1/C=C/CN1CCCCC1CO (stereo not drawn),n,n,n,n,n
CCCCNC(=O)CSc1nc2ccc(C)cc2[nH]1,n,34.7,n,n,n
CN1/C(=C/C=C(C#N)C#N)C=Cc2ccccc21,n,n,+,n,n
C[C@@]12CCC=C[C@H]1[C@H](c1ccc(C(F)(F)F)cc1)N(Cc1ccccc1)C2=O,n,26,n,n,n
CCOc1ccc(N(CC(=O)Nc2ccc(F)c(F)c2)S(=O)(=O)c2c(C)noc2C)cc1,n,n,n,n,n
Nc1nc(C(c2ccccc2)c2ccccc2)cs1,n,n,+,n,n
CN1CCc2cccc3c2[C@@H]1Cc1ccc(O)c(O)c1-3,n,26,n,n,n
COc1ccc(-n2cnnc2SCC(=O)NC2CCCCC2)cc1,n,n,n,n,n
Cc1ccc(CNc2ncnc3ccc(-c4ccoc4C)cc23)o1,x,n,n,n,n
Cc1c(Cl)cccc1N1C(=O)c2ccccc2C1=O,50.7,n,n,n,n
Brc1ccc(Sc2cnc3ccccc3n2)cc1,n,22.6,n,n,n
COC/C=C/C1=CC2=CC(=O)C(C)(OC(=O)c3cnc4ccccc4n3)C(=O)C2=CN1C1CC1 (stereo not drawn),n,n,n,n,n
COc1ccc(C)cc1S(=O)(=O)N1CCN(S(=O)(=O)c2cc(C)ccc2OC)CC1,54,n,n,n,n
CC(=O)COc1ccccc1OC(=O)c1ccco1,n,n,n,n,n
CN(C)S(=O)(=O)NCC1CCCN(Cc2ccc(-c3ccccc3)cc2)C1 (stereo not drawn),n,n,n,n,n
CCN1CCN(c2cc(C)c3cc(NC(=S)N4CC(C)CC(C)C4)ccc3n2)CC1 (stereo not drawn),n,n,n,n,n
O=S(=O)(Cc1ccccc1)C(CCCc1ccccc1)S(=O)(=O)Cc1ccccc1,n,n,+,n,n
C[C@@]12C(=O)N(c3ccc(C(F)(F)F)cc3)C(=O)N1[C@@H]1c3ccccc3OC[C@@H]1[C@H]2c1ccccc1,n,27.6,n,n,n
C#CCNC(=O)C1=C[C@H](C)[C@@H](CCCO)[C@H](OCC)O1,n,n,n,n,n
SMILES,CRFR2-BP antag,CendR NRP1 mod,Myeloid diff MLP,FAS-TE inh,NadD inh
O=C1N=C(N2CCOCC2)S/C1=C/c1cccs1,n,n,+,n,n
CCOC(=O)c1c(C(F)(F)C(F)(F)C(F)(F)C(F)(F)F)n[nH]c1C,54,n,n,n,n
Cc1ccc(S(=O)(=O)N2CCN(C(=O)Cc3ccccc3)CC2)cc1C,n,23,n,n,n
O=C1c2cccnc2C(Nc2cccc(F)c2)N1Cc1ccco1 (stereo not drawn),n,n,n,n,n
O=S1(=O)C[C@H](N2CCC(Cc3ccccc3)CC2)[C@@H](COCc2ccccc2)N1,x,n,n,n,n
COc1ccc(OCc2nc(C#N)c(NCCCn3ccnc3)o2)cc1,n,n,n,n,n
COc1ccc(SCC(O)Cn2c3ccccc3c3ccccc32)c(OC)c1 (stereo not drawn),x,n,+,n,n
Cc1cc(C)c2c(c1)NC(C(=O)O)C1CC=CC21 (stereo not drawn),n,n,+,n,n
CCOC(=O)C1=CCN(S(=O)(=O)c2ccccc2Br)C1c1ccc(C)cc1 (stereo not drawn),x,n,n,n,n
CN1CCc2nc(NC(=O)c3cccc(OC(F)F)c3)sc2C1,n,n,n,n,n
COc1cc(C(=O)n2nc(C)cc2C)ccc1O,n,33,n,n,n
CC(C)N(C(=O)C[n+]1ccsc1N)c1ccccc1,59,n,n,n,n
O=C1C(=Cc2cn(-c3ccccc3)nc2-c2ccc(OCc3ccc(Cl)cc3)cc2)SC(=S)N1CCS(=O)(=O)O,x,n,n,n,59.9
CC(=O)N1c2ccc3ccccc3c2C(C)CC12CCCCC2 (stereo not drawn),n,n,n,n,n
O=C(CN1CCN(Cc2ccc3c(c2)OCO3)CC1)Nc1ccc(N2CCOCC2)cc1,n,n,n,n,n
CCOC(=O)C1=CCN(S(=O)(=O)c2ccc(C)cc2)C1c1ccc(C(C)C)cc1 (stereo not drawn),x,28,n,n,n
O=C1N=C(N2CCN(c3ccccc3)CC2)S/C1=C\c1ccco1,n,n,n,n,n
COc1ccc(CNC(=O)CCc2c[nH]c3ccccc23)cc1,n,27,n,n,n
CCOC(=O)N1CCN(C(=O)CN(C2CCCCC2)S(=O)(=O)c2ccc(Cl)cc2)CC1,n,n,+,n,n
Nc1ccc(C#Cc2c(-c3ccsc3)oc3ccc(N4CCOCC4)cc23)cc1,n,26.0,n,n,n
Cc1cc(C)n2c(Nc3ccc4c(c3)OCCO4)c(-c3ccccn3)nc2n1,x,20.6,n,n,n
O=C(CCN1C(=O)/C(=C/c2ccc(F)cc2)SC1=S)N[C@@H](CO)Cc1ccccc1,n,n,n,n,n
CC(=O)c1c(C)[nH]c(C(=O)OCc2ccc(F)cc2Cl)c1C,n,n,n,n,n
CC(=O)Oc1ccc(N(C(C)=O)S(=O)(=O)c2ccc(C)cc2)c2ccccc12,n,n,+,n,n
C[C@@H]1CN([C@H](C)CO)C(=O)c2c(c3ccccc3n2C)-c2ccccc2CO[C@H]1CN(C)S(=O)(=O)c1cn(C)cn1,n,n,n,n,n
Cc1nc(Cn2c3ccc(NC(=S)NC4CCCCC4)cc3c(=O)n2C)cs1,x,n,n,n,n
Cc1cc(Cl)ccc1C(O)c1ncc(-c2ccc3ccccc3c2)[nH]1 (stereo not drawn),x,n,n,n,n
CCN(CC)CCN1CCN(c2cnc(C)cn2)CC1,x,23,n,n,n
COc1ccc(N2CCN(CCCn3cnc4c(OC)ncnc43)CC2)cc1,n,n,n,n,n
